Reference: PubChem BioAssay AID1159580 (chemical genetic matrix, 2015)
The whole screen tested about 5,500 compounds, of which about 2,000 (36%) were called active. About 18% were inconclusive and are not listed. The list shows a part of the results. Unmarked numbers belong to inactive results. Cut-off read from the data, not from the text of the source: active = normalized growth mostly below about 0.91 (no sharp cut-off); inconclusive = no clear call, values can overlap the other calls; inactive = mostly above about 0.92.

Experiment: chemical genetic growth profiling, strain panel (AID 1159580);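 note: tested at 20 µM; growth read once vehicle control cultures reached saturation at 30 °C; 1 = growth at the plate median or of vehicle wells; lower values mean less growth of the strain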
Conditions: S. cerevisiae deletion strains, growth OD

For Cc1oc(-c2ccc(Cl)cc2)cc1C(=O)N1CCN(c2ccc(C(F)(F)F)cn2)CC1, the normalized growth (locus YAR019C, strain CDC15, active compounds read low) was 0.977, the normalized growth (locus YBL105C, strain PKC1, active compounds read low) was 0.972 and the normalized growth (locus YBR135W, strain CKS1, active compounds read low) was 0.97. It also gave a normalized growth (locus YBR136W, strain MEC1, active compounds read low) of 0.963, a normalized growth (locus YBR160W, strain CDC28, active compounds read low) of 0.969 and a normalized growth (locus YDL017W, strain CDC7, active compounds read low) of 0.978. It also gave a normalized growth (locus YDL028C, strain MPS1, active compounds read low) of 0.974, a normalized growth (locus YDL101C, strain DUN1, active compounds read low) of 0.983 and a normalized growth (locus YDL108W, strain KIN28, active compounds read low) of 0.974. The normalized growth (locus YDL132W, strain cdc53, active compounds read low) was 0.982, the normalized growth (locus YDL214C, strain PRR2, active compounds read low) was 0.908 and the normalized growth (locus YDR052C, strain DBF4, active compounds read low) was 0.982. The normalized growth (locus YDR054C, strain cdc34, active compounds read low) was 0.969, the normalized growth (locus YDR226W, strain ADK1, active compounds read low) was 0.972 and the normalized growth (locus YDR477W, strain SNF1, active compounds read low) was 0.925. It also gave a normalized growth (locus YER123W, strain YCK3, active compounds read low) of 0.926, a normalized growth (locus YER133W, strain GLC7, active compounds read low) of 0.938 and a normalized growth (locus YFL009W, strain cdc4, active compounds read low) of 0.967. The normalized growth (locus YFL029C, strain CAK1, active compounds read low) was 0.986, the normalized growth (locus YFR003C, strain YPI1, active compounds read low) was 0.974 and the normalized growth (locus YFR019W, strain FAB1, active compounds read low) was 0.992. The normalized growth (locus YFR028C, strain CDC14, active compounds read low) was 0.976, the normalized growth (locus YGR040W, strain KSS1, active compounds read low) was 0.929 and the normalized growth (locus YGR052W, strain FMP48, active compounds read low) was 0.959. For the same compound, the normalized growth (locus YGR092W, strain DBF2, active compounds read low) was 0.874, the normalized growth (locus YHR030C, strain SLT2, active compounds read low) was 0.682 (active) and the normalized growth (locus YHR079C, strain IRE1, active compounds read low) was 0.964. The normalized growth (locus YHR082C, strain KSP1, active compounds read low) was 0.966, the normalized growth (locus YHR205W, strain SCH9, active compounds read low) was 0.883 and the normalized growth (locus YIL147C, strain SLN1, active compounds read low) was 0.979. The normalized growth (locus YJL095W, strain BCK1, active compounds read low) was 0.905, the normalized growth (locus YJL128C, strain PBS2, active compounds read low) was 0.918 and the normalized growth (locus YJL157C, strain FAR1, active compounds read low) was 0.944. It also gave a normalized growth (locus YJR016C, strain ILV3, active compounds read low) of 0.979, a normalized growth (locus YJR066W, strain TOR1 (second series), active compounds read low) of 0.975 and a normalized growth (locus YJR066W, strain TOR1, active compounds read low) of 0.9. It also gave a normalized growth (locus YKL048C, strain ELM1, active compounds read low) of 0.976, a normalized growth (locus YKL067W, strain YNK1, active compounds read low) of 0.907 and a normalized growth (locus YKL101W, strain HSL1, active compounds read low) of 0.94. For the same compound, the normalized growth (locus YKL193C, strain SDS22, active compounds read low) was 0.97, the normalized growth (locus YKL203C, strain TOR2, active compounds read low) was 1 and the normalized growth (locus YLR113W, strain HOG1, active compounds read low) was 0.893. The normalized growth (locus YLR133W, strain CKI1, active compounds read low) was 0.929, the normalized growth (locus YLR403W, strain SFP1, active compounds read low) was 0.94 and the normalized growth (locus YML070W, strain DAK1, active compounds read low) was 0.951. The normalized growth (locus YMR001C, strain CDC5, active compounds read low) was 0.989, the normalized growth (locus YMR205C, strain PFK2 (second series), active compounds read low) was 0.937 and the normalized growth (locus YMR277W, strain FCP1, active compounds read low) was 0.975. For the same compound, the normalized growth (locus YNL006W, strain LST8, active compounds read low) was 0.981, the normalized growth (locus YNL020C, strain ARK1, active compounds read low) was 0.933 and the normalized growth (locus YNL161W, strain CBK1, active compounds read low) was 0.975. It also gave a normalized growth (locus YNL183C, strain NPR1, active compounds read low) of 0.95, a normalized growth (locus YNL207W, strain RIO2, active compounds read low) of 0.973 and a normalized growth (locus YNL222W, strain SSU72, active compounds read low) of 0.981. The normalized growth (locus YNL307C, strain MCK1 (second series), active compounds read low) was 0.944, the normalized growth (locus YOL078W, strain AVO1, active compounds read low) was 0.981 and the normalized growth (locus YOL136C, strain PFK27, active compounds read low) was 0.961. The normalized growth (locus YOR061W, strain CKA2, active compounds read low) was 0.873, the normalized growth (locus YOR119C, strain RIO1, active compounds read low) was 0.929 and the normalized growth (locus YOR231W, strain MKK1, active compounds read low) was 0.96. For the same compound, the normalized growth (locus YOR329C, strain SCD5, active compounds read low) was 0.982, the normalized growth (locus YPL031C, strain PHO85, active compounds read low) was 0.936 and the normalized growth (locus YPL153C, strain RAD53, active compounds read low) was 0.948. The normalized growth (locus YPL204W, strain HRR25, active compounds read low) was 0.936, the normalized growth (locus YPL209C, strain IPL1, active compounds read low) was 0.983 and the normalized growth (locus YPL256C, strain CLN2, active compounds read low) was 0.909. For the same compound, the normalized growth (locus YPR025C, strain CCL1, active compounds read low) was 0.975, the normalized growth (locus YPR106W, strain ISR1, active compounds read low) was 0.972 and the normalized growth (locus YPR111W, strain DBF20, active compounds read low) was 0.955. For the same compound, the normalized growth (strain NNK1, active compounds read low) was 0.97 and the normalized growth (strain TSCII, active compounds read low) was 0.98.
